Test results: PubChem BioAssay (NCI)
This is part of a sample that, as a whole, favours compounds with a hit. Of some 83,000 tested, about 20% had one in any assay.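 Activity criterion: percent growth below 10, measured after cells in 96-well plates were exposed to a single compound concentration for 48 hours.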 The source made the active and inactive calls.

test system: HL-60(TB) leukemia; assay: NCI-60 one-dose screen, 48 h (100 = growth as untreated, 0 = no growth, -100 = all killed); conditions: 10 µM unless noted

SMILES	growth
CC(=O)c1sc(Nc2cccc(Nc3nc(C)c(C)s3)c2)nc1C	34.2% (inactive)
Cn1c2ccccc2c2c3c(c4c5ccc(Br)cc5oc4c21)C(=O)N(O)C3=O	73% (inactive)
C=C1C(=O)O[C@@H]2/C=C(/C)C3=CC(=O)[C@@](C)(C[C@H](OC(=O)/C(C)=C\C)[C@@H]12)O3	-11.9% (active)
Cc1cc(=O)oc2cc(OCCCOc3ccc(/C=C/C(=O)Nc4ccc(Br)cc4)cc3)ccc12	95.8% (inactive)
CC(C)(C)OC(=O)N1CCN(S(=O)(=O)/N=C2\NC(=O)NC2=C(Cl)Cl)CC1	40.3% (inactive)
Brc1cc(-c2cc(-c3ccc4c(c3)OCCO4)[nH]n2)cs1	24% (inactive)
O=C(CSc1nc2ccccc2c(=O)n1-c1ccc(Cl)c(Cl)c1)Nc1ccc(S(=O)(=O)Nc2ccc(Cl)nn2)cc1	106% (inactive)
Oc1[nH]c2ccccc2c1Nn1c(N=N/C=c2/ccc3c(c2)C=NN=3)n[nH]c1=S	139% (inactive)
CC(C)(C)CC(C)(C)n1nnnc1C(Nc1ccccc1)c1cc2cccc3ccc4cccc1c4c32 (centres undefined)	101% (inactive)
COC(=O)c1ccc(NC2=C(Cl)C(=O)c3nc(C)ccc3C2=O)cc1	21.2% (inactive)
CCOC(=O)C1=C(C)Nc2nc3ccccc3n2C1c1ccccc1 (centres undefined)	85.6% (inactive)
CC(=O)c1c([Si](C)(C)C)c2cc(C#N)ccn2c1C(=O)c1ccc(Br)cc1	97.8% (inactive)
CCNC(=O)N1CCc2cc(OC)c(OCCc3ccc(OC)cc3)cc2C1c1ccc([N+](=O)[O-])cc1C (centres undefined)	14% (inactive)
COc1ccc2[nH]cc(-c3csc4nc(-c5ccccc5)cn34)c2c1	13.9% (inactive)
C[C@@H](Nc1ncnc2ccc(-c3cnc(Cl)c(NS(C)(=O)=O)c3)cc12)c1ccccc1	39% (inactive)
O=S(=O)(NC1CC2CCC1C2)c1ccc2c(c1)C(=NO)c1cc(S(=O)(=O)NC3CC4CCC3C4)ccc1-2 (centres undefined)	-29.7% (active)
IP(CCCSc1n(Cc2ccc3ccccc3c2)c(-c2ccccc2)c(-c2ccccc2)[n+]1Cc1ccc2ccccc2c1)(c1ccccc1)(c1ccccc1)c1ccccc1	-29.1% (active)

SMILES	growth
COc1cc(-c2nc(-c3ccccc3)[nH]c2-c2ccnc(NCCCNS(=O)(=O)c3cccc(F)c3)n2)ccc1F	94.8% (inactive)
N#Cc1cccc(CN2CCC3=C(C2)C(=O)N(Cc2ccc(Cl)cc2)C2=NCCCN23)c1	11.7% (inactive)
CC(C)(C)c1cc(NC(=O)Nc2ccc(-c3cn4c5c(sc4n3)CCc3cn(CCCN4CCCCC4)cc3-5)cc2)no1	-18.9% (active)
O=C(/C=C/c1ccccc1)c1cccc(O)c1	87.5% (inactive)
CN(C)c1ccc(/C=c2\sc3nc4ccccc4n3c2=O)cc1	94.7% (inactive)
COc1ccc(C(=O)/C=C/c2ccc(OCc3ccc(Cl)cc3)c(OC)c2)cc1OC	4.56% (active)
COc1cc([C@H]2OC[C@H]3[C@@H]2CO[C@@H]3c2ccc(O)c(OC)c2)ccc1O	93.5% (inactive)
O=C(Nc1ccc(N2CCOCC2)cc1)Nc1ccc2c(ccn2C(=O)c2cccc(F)c2)c1	96.7% (inactive)
CC(C)(C)Nc1nc2c(OCCc3ccccc3)cccn2c1-c1cccc(Oc2ccccc2)c1	0.841% (active)
Cn1c2nc3ccccc3c-2cc2ccccc21	41.6% (inactive)
CC1(C)CC[C@]23CC[C@]4(C)[C@H](CC[C@@H]5[C@@]6(C)CCCN(CO)C(C)(C)[C@@H]6CC[C@]54C)[C@H]2[C@H]1OC3	36.6% (inactive)
O=C1[C@@H]2Cc3c([nH]c4ccccc34)[C@@H](c3ccc(Cl)cc3)N2C(=O)CN1C1CCN(Cc2ccccc2)CC1	-9.39% (active)
CCOC(=O)c1c(NC(=O)c2ccc(C(F)(F)F)cc2)sc2c3c(ccc12)OCN(C)C3	-27.6% (active)
COc1ccc(S(=O)(=O)NCCCNc2nccc(-c3cn(C(C)(C)C)nc3-c3ccc(Cl)c(OC)c3)n2)cc1	124% (inactive)
CC1=NC2=NC(=O)/C(=C3/N=C(C)C=C(c4ccccc4)N3N)NN2C(c2ccccc2)=C1	113% (inactive)
Nc1cc(-c2c[nH]c3ccccc23)nc2cc(-c3c[nH]c4ccccc34)nn12	40.1% (inactive)
O=C(CCCCCCNC(=O)C(O)(O)C(F)(F)F)Nc1ncc(-c2ccc(Br)cc2)s1	6.28% (active)
